# Results published in PubChem BioAssay AID2278 (National Center for Advancing Translational Sciences (NCATS), 2010).
# Results filed as inconclusive are left out. Active and inactive are the calls of the source. Calls follow the shape of the dose curve; as a rule, active = well fitted curve in the direction sought with a large enough effect; inconclusive = small, poorly fitted or top-dose-only effect, or another doubt; inactive = no such curve, though single readings can be large or run the other way.
# Target: Group 10 secretory phospholipase A2 (Mus musculus) (UniProt Q9QXX3)
# Test: Secondary Assay for Inhibitors of Ubiquitin-specific Protease USP2a: PLA2 Counterscreen
# Text: NIH Molecular Libraries Screening Centers Network [MLSCN] NIH Chemical Genomics Center [NCGC] MLSCN Grant: XO1-MH079852-01 PI Name: Nicholson, Ben. Progenra Inc, Malvern, PA NCGC Assay Overview: Homeostasis of cellular proteins is maintained through a combination of synthesis and degradation. The pathway that accounts for the majority of protein degradation is the ubiquitin-proteasomal pathway. Ubiquitin (Ub) is highly conserved in all cells and the generation of a multi-Ub chain typically targets proteins for degradation by the proteasome. However, ubiquitination is highly reversible and dynamic. Deubiquitination, the reverse process, is catalyzed through the action of enzymes referred to as isopeptidases or deubiquitinating enzymes (DUBs). […]
# NCGC Assay Protocol Summary: The assay buffer, prepared fresh at the day of the assay, contains 20mM Tris-HCl pH 8.0, 2mM CaCl2, 2mM beta-mercaptoethanol, 0.1% DMSO. […] Plates were read immediately on an Envision (Perkin Elmer) plate reader using wavelengths of Ex 460nm /Em 535nm. Then, the assay plates were incubated for 2.5 hours and read again on the Envision using the same settings. […] Concentration-response curves were fitted to the normalized data and the concentration-response curves were then classified based on curve quality (r2), response magnitude and degree of measured activity. The time zero reading was used to flag fluorescence artifacts. […]
# Group 10 secretory phospholipase A2 (Mus musculus), sequence (Q9QXX3 whole entry, looked up): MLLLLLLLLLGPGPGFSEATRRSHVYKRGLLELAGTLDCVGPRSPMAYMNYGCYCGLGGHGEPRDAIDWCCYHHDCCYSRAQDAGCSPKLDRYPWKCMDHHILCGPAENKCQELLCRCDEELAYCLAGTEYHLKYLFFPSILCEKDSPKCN
row,SMILES,outcome
1,Cc1ccc2scc(N3CCN(C)CC3)c(=O)c2c1,inactive
2,CC1=NCCc2c1[nH]c1cc(O)ccc21,inactive
